Structures are written as SMILES. Out of some 190,000 compounds screened, about 930 (0.49%) were called active.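 Rule for the calls: active = z-score of insulin promoter reporter brightness in nuclei below -3 at 5 µM, with at least 500 cells counted; inconclusive = wells with under 500 cells, flagged as toxic or sparse; inactive = the rest.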 Some of the results follow. Results with a measured potency or affinity are listed apart.

The test can be described thus: insulin promoter down-regulators in MIN6 cells, imaging, high-content screening, mouse beta cells (AID 1628). The following applies: MIN6 insulin promoter GFP reporter, at 5 µM, active compounds read low.
Consider `O=c1ccc(NS(=O)(=O)c2ccccc2)cn1Cc1ccc(Cl)c(Cl)c1`, for which the z-score was 4.35 (inactive).

With `CCN(CC)c1ccc(C(=O)N/N=C/c2ccc(N3CCOCC3)cc2)cc1`, the z-score was 3.38 (inactive).

As for `CCOC(=O)CN1C(=O)S/C(=C/c2ccc(N3CCCCC3)o2)C1=O`, the z-score was 5.8 (inactive).

`Cc1ccc(NC(=O)/C=C/c2ccc([N+](=O)[O-])s2)c(C)c1`: the z-score was 13.3 (inactive).

Take `CC(C)(C)c1cc(C(=O)NCc2cccnc2)ccn1`: the z-score is 4.34 (inactive).

In the case of `COc1cccc2sc(NNC(=O)C3=COCCO3)nc12`, the z-score is 5.68 (inactive).

As for `O=C(NC1=NCCS1)C1Cc2ccccc2CN1C(=O)c1ccccc1` (stereo not drawn), the z-score is 3.06 (inactive).

As to `CCCN1C(=O)/C(=C/c2c(N3CCNC(=O)C3CC(=O)OCC)nc3c(C)cccn3c2=O)SC1=S` (stereo not drawn), the z-score was 12.1 (inactive).

Take `Cc1nc2ccccn2c1P(=O)(N1CCCCC1)N1CCCCC1`: the z-score was 0.76 (inactive).

As for `CCC(C)(C)C1CCc2c(sc(NC(=O)c3cccs3)c2C(N)=O)C1` (stereo not drawn), the z-score is -3.17 (active).

Take `CCC(=O)c1ccc(O)c(OC)c1`: the z-score is -1.5 (inactive).

As to `Nc1nnc(-c2cc3c(ccc4ccccc43)oc2=O)s1`, the z-score was 8.81 (inactive).

`CCOC(=O)c1[nH]c2ccc(OC)cc2c1NS(=O)(=O)c1ccc(Cl)s1`: the z-score is -4.98 (active).

`CCCCCCc1cc2cc(-c3nnc(-c4cc(OC)c(OC)c(OC)c4)o3)c(=O)oc2cc1O`: the z-score is 9.96 (inactive).

For the compound `CCc1ccc(NC(=O)c2c(C(=O)Nc3ccccc3)sc3nc(C)cc(=O)n23)cc1`, the z-score was -3.57 (active).

Regarding `Cc1ccc(C(=O)NN2C(=O)/C(=C/c3cn(C)c4ccccc34)SC2=S)cc1`, the z-score was 4.98 (inactive).

On to `COc1ccccc1NC(=O)c1ccc(-c2ccccc2[N+](=O)[O-])o1`, for which the z-score was 1.05 (inactive).

In the case of `Cc1cc(C)cc(N(CC(=O)Nc2cccc(C)n2)S(=O)(=O)c2c(C)noc2C)c1`, the z-score is 2.42 (inactive).

Turning to `CN(c1cccc(Cl)c1)S(=O)(=O)c1cccc(C(=O)NC2=NCCS2)c1`, the z-score is 3.48 (inactive).

As to `Cc1cc(N2CCOCC2)ccc1/C=C1/SC(=O)NC1=O`, the z-score is 1.71 (inactive).

On to `COc1ccc(OCCC(=O)NC2CCCCC2)cc1`, for which the z-score is -3.45 (active).

With `CC(CNCC1CCCO1)COc1cccc2ccccc12` (stereo not drawn), the z-score is -4.31 (active).

As for `O=S(=O)(Nc1cc2nc3ccccc3nc2n1Cc1ccccc1)c1ccc(Cl)cc1`, the z-score was 15.3 (inactive).

As for `O=C(/C=C/c1ccco1)NC(=S)Nc1ccccc1N1CCCC1`, the z-score is 3.08 (inactive).

For the compound `CCN(CCNC(=O)C1CCCN(S(=O)(=O)CC)C1)c1ccccc1` (stereo not drawn), the z-score is 3.08 (inactive).

On to `COc1ccc2c(C(=O)CN(C)C3CCCCC3)c[nH]c2c1`, for which the z-score is 4.45 (inactive).

Regarding `O=C(CSc1ncn[nH]1)NCc1ccccc1`, the z-score was 5.42 (inactive).

With `Nc1nonc1C(=O)NCCNCc1ccccc1OCc1ccccc1F`, the z-score was -3.51 (active).

In the case of `CCC(=O)OCC(=O)c1c(N)n(Cc2ccccc2)c(=O)n(C)c1=O`, the z-score is 3.29 (inactive).

As for `CS(=O)(=O)ON=C1CCN(S(=O)(=O)c2ccccc2)CC1`, the z-score is 3.51 (inactive).

Regarding `CCc1ccc(N2CC(O)(c3cccs3)[N+]3=C2SCCC3)cc1` (stereo not drawn), the z-score is -3.76 (active).

`N=c1c2c(n(Cc3ccc([N+](=O)[O-])cc3)c3c1CCC3)CCCC2`: the z-score was -3.48 (active).

Take `CCCCCCc1cc2cc(C(=O)Nc3ccc(OC)cc3)c(=O)oc2cc1O`: the z-score was -4.12 (active).

For the compound `O=C(OCC(=O)N1CCN(c2ccccc2)CC1)c1cccc(Cl)c1`, the z-score was 1.29 (inactive).

On to `CC1(C#CC[N+]2(C)CCCCC2)CCC2C(O1)c1ccccc1OC2(C)C` (stereo not drawn), for which the z-score is 3.38 (inactive).

`CNC(=S)Nc1ccc([N+](=O)[O-])cc1`: the z-score is 4.22 (inactive).

For the compound `C/C(=N\NC(=O)C1CCCN(S(=O)(=O)c2ccccc2)C1)c1ccccn1` (stereo not drawn), the z-score is -3.38 (active).

In the case of `Cc1cc(NC(=O)/C(C#N)=C/c2ccc(-c3ccc(SC(F)F)cc3)o2)n(-c2ccccc2)n1`, the z-score was 3.43 (inactive).

Turning to `Cc1cc2ccccn2c1C(=O)c1ccncc1`, the z-score is -8.28 (active).

As for `O=C(c1cccs1)c1no[n+]([O-])c1C(=O)c1cccs1`, the z-score is 3.78 (inactive).

For the compound `CN1CC=C2C(C#N)=C(N)C(C#N)(C#N)C(Cc3ccccc3)C2C1` (stereo not drawn), the z-score is 3.5 (inactive).

For the compound `COc1cc2c3nnc(-c4ccc(F)cc4)c-3cn(Cc3ccccc3F)c2cc1OC`, the z-score is 6.27 (inactive).

On to `CN(C)c1ccc(/C=C2\SC(=O)N(CCc3nnc(N)s3)C2=O)cc1`, for which the z-score is 3.27 (inactive).

Consider `CCC(C)(C(=O)NC1CCCC1)N(C(=O)CNC(C)=O)c1ccccc1` (stereo not drawn), for which the z-score was 3.46 (inactive).

With `CCCCNC(=S)NC(=O)c1ccc(Cl)cc1Cl`, the z-score was 3.14 (inactive).

Consider `Cc1nc([N+](=O)[O-])c(Br)n1CC(=O)c1cccc([N+](=O)[O-])c1`, for which the z-score was 2.48 (inactive).

Consider `O=S(=O)(c1ccc(OCC(O)CN2CCN(c3ccc(F)cc3)CC2)cc1)N1CCOCC1` (stereo not drawn), for which the z-score was -4.17 (active).

With `COc1ccc(OCC(=O)Nc2ccc(S(=O)(=O)Nc3cc(C)nc(C)n3)cc2)cc1`, the z-score was 3.12 (inactive).

With `COc1ccc(C(=S)N2CCCC2)cc1`, the z-score is 0.82 (inactive).

On to `Cc1[nH]c2ccccc2c1Cc1nnc(SCC(N)=O)o1`, for which the z-score is 4.82 (inactive).

`CC1CCCCC1NC(=O)COC(=O)c1c2c(nc3ccccc13)/C(=C/c1ccco1)CC2` (stereo not drawn): the z-score was 7.1 (inactive).

As for `CC(C)COC(=O)c1nnsc1NC(=O)Nc1ccccc1`, the z-score is -3.85 (active).

Take `Cc1cccc2sc(NNC(=O)c3ccc4c(c3)OCCO4)nc12`: the z-score is 3.4 (inactive).

As to `CCC(=O)Nc1ccc(C(=O)Cn2ncc(Cl)c(Cl)c2=O)cc1`, the z-score was -3.05 (active).

With `O=C(CC12CC3CC(CC(C3)C1)C2)NCC(=O)N1CCc2ccccc2C1`, the z-score is 3.34 (inactive).

`CC(C)(C)NS(=O)(=O)c1ccc(CCC(=O)NCc2ccc3c(c2)OCO3)cc1`: the z-score is 0.89 (inactive).

Turning to `COc1cc(C(=O)Oc2ccccc2/C=N/NC(=O)c2ccc(C)c(Cl)c2)cc(OC)c1OC`, the z-score is -5.2 (active).

For the compound `Cc1csc(SCC(=O)Nc2cccc3nsnc23)n1`, the z-score is -3.34 (active).

Consider `COc1ccccc1N1CCN(CC(O)COc2ccc(S(=O)(=O)N3CCOCC3)cc2)CC1` (stereo not drawn), for which the z-score was -3.8 (active).

With `c1cncc(-c2nc(NCc3ccco3)c3ccccc3n2)c1`, the z-score is -3.11 (active).

Take `Cc1sc2ncnc(Sc3ccccc3C(=O)Nc3ccc(Br)cc3)c2c1C`: the z-score is -5.49 (active).

For the compound `O=C(Cn1nnc(-c2ccc(S(=O)(=O)N3CCCC3)cc2)n1)Nc1ccccc1-n1cccc1`, the z-score is -4 (active).

As for `Cc1cc(C)nc(NS(=O)(=O)c2ccc(NC(=O)c3ccc4c(c3)OCO4)cc2)n1`, the z-score is -0.38 (inactive).

As for `Cc1ccc(S(=O)(=O)NCc2ccncc2)c(C)c1C`, the z-score was -6.46 (active).

In the case of `C/C(=C\c1ccccc1)CN1CCN(c2ccccc2)CC1`, the z-score is 1.49 (inactive).

In the case of `Cc1c(-c2ccc(O)cc2)nc2nc(-c3ccccc3)c(-c3ccccc3)nn12`, the z-score was 17.8 (inactive).

With `Cc1cc(N2CCCC2)ccc1/C=C1/C(=O)N(C)C(=S)N1C`, the z-score is 3.32 (inactive).

As for `Cc1cccc2cc(CN(Cc3cccs3)C(c3nnnn3C3CCCC3)C(C)C)c(=O)[nH]c12` (stereo not drawn), the z-score is -4.88 (active).

As for `CCCN1C(=O)/C(=C/c2c(NCCCOC(C)C)nc3c(C)cccn3c2=O)SC1=S`, the z-score is 11.2 (inactive).

Consider `Cc1nc(NC(=O)COC(=O)CCS(=O)(=O)c2ccccc2Cl)c(Cl)cc1Cl`, for which the z-score is 4.24 (inactive).

As for `Cc1sc2ncn(CC(=O)NCCCC(=O)N3CCN(c4ncccn4)CC3)c(=O)c2c1C`, the z-score is -4.71 (active).

As to `N#C/C(=C\c1ccc(N2CCCCC2)o1)C(N)=O`, the z-score is 7.37 (inactive).

In the case of `COC(=O)c1cn(NC(=O)/C=C/c2cc(OC)ccc2OC)c(=O)c2ccccc12`, the z-score is -3.15 (active).

Turning to `CSc1nsc(/C=C/Nc2ccc(C)cc2)c1C#N`, the z-score was 3.5 (inactive).

In the case of `COc1ccc(S(=O)(=O)N2CCN(c3ccc4nnc(-c5ccc(F)cc5)n4n3)CC2)cc1`, the z-score was -4.36 (active).

`CC1CCC(C(C)C)C(OC(=O)C[n+]2cc(-c3ccc(Cl)cc3)n3c2CCCCC3)C1` (stereo not drawn): the z-score is -4.3 (active).

For the compound `COCCN1C(=O)/C(=C/c2ccc(N3CCCC3)cc2)SC1=S`, the z-score is 16.8 (inactive).

For the compound `O=C(c1ccco1)N1CCN(C(=O)c2cc3sccc3n2Cc2ccccc2)CC1`, the z-score was -3.22 (active).

Take `CN(C)C=Nc1ccc2nn(-c3ccccc3)nc2c1`: the z-score is 3.14 (inactive).

`O=C(Nc1ccc(-c2csc(Nc3cccc(C(F)(F)F)c3)n2)cc1)c1cccc(C(F)(F)F)c1`: the z-score was -4.02 (active).

Consider `CC1=CN2C(=N)/C(=C/c3ccc([N+](=O)[O-])o3)C(=O)N=C2S1`, for which the z-score was 8.52 (inactive).

Regarding `CC(C)(C)c1nc(NC(=O)Nc2ccccc2)sc1Br`, the z-score was -4.02 (active).

Consider `O=C(CSc1ccc(-c2ccccc2)nn1)NCC1CCCO1` (stereo not drawn), for which the z-score was 3.02 (inactive).

Take `S=C(Nc1ccc(Nc2ccccc2)cc1)Nc1ccccn1`: the z-score is -3.32 (active).

As for `CCOc1ccc(NC(=S)N2CCC(N(C)CC3CCCO3)CC2)cc1` (stereo not drawn), the z-score is 3.59 (inactive).

Take `CCN1CCN(C2=CC3=CC(=C(C#N)C#N)CCC3CC2)CC1` (stereo not drawn): the z-score was 16.6 (inactive).

As to `Cc1cc(C)cc(NC(=O)/C=C/c2ccc([N+](=O)[O-])s2)c1`, the z-score is 5.99 (inactive).

Take `CCCCSc1nnc(CCCCCNC(=O)OC(C)(C)C)o1`: the z-score was -4.83 (active).

Regarding `O=c1[nH]c2ccccc2nc1/C=C/c1ccc(F)cc1`, the z-score is 5.99 (inactive).

In the case of `COc1ccc(N(CC(=O)Nc2ccccc2C(=O)NCC(C)C)S(C)(=O)=O)cc1`, the z-score is -3.31 (active).

On to `Cc1cc(/C=C2\SC(=S)NC2=O)c(C)n1-c1ccc(O)cc1`, for which the z-score is 3.66 (inactive).

With `COc1cc2c3nnc(-c4ccccc4)c-3cn(Cc3ccccc3F)c2cc1OC`, the z-score is 12.9 (inactive).

`NS(=O)(=O)c1cccc2cccnc12`: the z-score is 5.52 (inactive).

These data come from PubChem BioAssay AID1628 (Sanford-Burnham Center for Chemical Genomics, 2009).
